E coli growth-1: blocks Escherichia coli growth | 330,000 tested, 0.21% active | OD600, 23 h; stronger effect = lower value | OD600 absorbance (concentration not given with the values);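 active means OD600 absorbance below the run mean of sample wells minus 3.6 SD, in any replicate, cut at about 0.56 in these data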
Calb FLC: C. albicans growth modulation with fluconazole. AID 1979. 300,000 tested, 0.57% active. C. albicans CaCi-2 (fluconazole-resistant clinical isolate) + fluconazole, Alamar Blue growth, 48 h. growth inhibition, % (test concentration not listed);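 active means growth inhibition above about 58% in most replicates, limit read from the data, passing the limit was not always enough; inconclusive means exactly half the replicates above a set limit; inactive means most replicates below a set limit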;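 further: all wells also contain fluconazole at 8 µg/ml as a sub-toxic cotreatment; 0% = median of DMSO wells and 100% = median of geldanamycin control wells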
Tat export inh: inhibitors of E. coli Tat protein transport. E. coli MC4100 TorA-mCherry Tat export, fluorescence. inhibition, % at 10 µM. 340,000 tested, 0.036% active. AID 488895;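 active means mean replicate inhibition at least 50% and at least half of replicates individually reaching 50%; inconclusive means only one of the two criteria met; inactive means neither criterion met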;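 further: exported cargo escapes ClpAP degradation while cytoplasmic cargo is degraded and loses fluorescence; 0% = median of neutral control wells and 100% = median of NaSCN control wells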
AddAB inh: less growth of phage-infected E. coli with AddAB. E. coli expressing H. pylori AddAB, absorbance growth. inhibition, % at 11.9 µM. 330,000 tested, 0.29% active; in the data active means inhibition above about 12%;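 further: 0% = vehicle wells of infected cells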
phage Ecoli inh: E. coli growth loss with phage present; 360,000 tested, 0.26% active; inhibition, % at 11.9 µM; AID 651602; growth absorbance; in the data active means inhibition above about 11%
E coli growth-2: reduces bacterial viability in AddAB counter-screen; AID 449728; 330,000 tested, 0.27% active; inhibition, % at 11.9 µM; E. coli V3065 growth, OD600 absorbance, 18 h;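 active means inhibition above the campaign's mean inhibition across all tested compounds plus 3 SD, cut at about 9.9% in these data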;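 further: uninfected addAB+ strain grown without phage in ampicillin broth; 0% = DMSO wells and 100% = ciprofloxacin 0.95 µg/ml wells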
RecBCD conf: growth loss of phage-infected V66 E. coli, RecBCD confirmation screen. shares compounds with phage Ecoli inh. E. coli V66 + T4 2- phage, growth OD. AID 651982. 890 tested, 45% active. inhibition, % at 11.9 µM;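 active means mean inhibition over triplicates exceeding the hit threshold derived in the original primary screen, cut at about 11% in these data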
Ecoli viability: inhibits E. coli viability, flagging RecBCD hits as nonselective | shares compounds with phage Ecoli inh | absorbance (OD) growth | inhibition, % at 11.9 µM | 890 tested, 29% active | AID 651983; in the data active means inhibition above about 20%;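 further: E. coli strain V66 grown with compound alone and no phage infection; 0% = bacteria with DMSO vehicle only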
AddAB counter: growth loss of phage-infected AddAB E. coli, RecBCD counter-screen | shares compounds with phage Ecoli inh | E. coli expressing H. pylori AddAB + T4 phage, OD growth; gene 2 mutant T4, recBCD-deleted host | inhibition, % at 11.9 µM | 890 tested, 45% active | AID 651984;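 active means mean inhibition above the solvent-only control wells' mean plus 3 SD, cut at about 22% in these data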;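 further: higher means less bacterial growth from phage killing when AddAB is blocked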
An asterisk follows results filed as active; ? = inconclusive; . = not tested or not shown. Hits are enriched below; roughly 0.9% of the tested compounds scored in any of these assays.

SMILES | E coli growth-1 | Calb FLC | Tat export inh | AddAB inh | phage Ecoli inh | E coli growth-2 | RecBCD conf | Ecoli viability | AddAB counter
Clc1cccc2c1Sc1ccccc1CC2N1CCNCC1 (stereo not drawn) | 0.53 | . | 9 | 3 | 3 | 1 | . | . | .
O=C(O)c1cnc(-c2ccccc2)nc1Sc1cccc(Cl)c1 | 0.69 | 63 | 13 | 4 | 2 | 0 | . | . | .
CC1CN(N=Cc2ccc([N+](=O)[O-])o2)C(=N)O1 (stereo not drawn) | 0.065* | . | 12 | . | 46* | . | 85* | 102* | 103*
Cc1nc2ccccc2cc1OCc1ccc(Cl)cc1 | 0.64 | 34 | -1 | 6 | 1 | 1 | . | . | .
Cc1ccc(-n2c(CC#N)n[nH]c2=S)c(C)c1 | 0.7 | 12 | 18 | 1 | 1 | 3 | . | . | .
COc1ccc(Cn2c(O)c(/C=N/NC(=O)c3cccnc3)c3ccccc3c2=O)cc1 | 0.66 | 103* | 4 | . | 15* | . | 8 | 10 | 14
O=C1NC(=S)S/C1=C\C=C\c1ccc([N+](=O)[O-])o1 | 0.07* | . | 68* | . | 96* | . | 99* | 99* | 99*
O=C1SCCN1N=Cc1ccc([N+](=O)[O-])o1 | 0.063* | . | -2 | . | 69* | . | 62* | 98* | 100*
C/C(C=NNC(=O)c1cccc([N+](=O)[O-])c1)=C\c1ccccc1 | 0.72 | . | . | . | . | . | . | . | .
O=Nc1nc2ncccn2c1-c1ccccc1 | . | . | 4 | . | 15* | . | 8 | 16 | 95*
CCOc1ccc(C=NNC(=O)c2cc3ccccc3cc2OC)cc1 | 0.69 | . | . | . | . | . | . | . | .
O=C(NNC(=O)c1cc2ccccc2cc1O)Nc1ccc(F)cc1F | 0.71 | ? | 1 | 12 | 11* | 8 | 2 | 5 | 2
O=C(N/N=C/c1c(O)n(Cc2ccccc2)c(=O)c2ccccc12)c1cccnc1 | 0.71 | -3 | -1 | 6 | 15* | 11* | 9 | 11 | 20
Cc1cccc(Nc2nnc(SCc3cn4ccsc4n3)s2)c1 | 0.64 | -20 | -7 | 5 | 17* | 0 | 9 | 11 | 16
Cc1noc(NS(=O)(=O)c2ccc(N)cc2)c1C | 0.66 | . | -2 | 10 | 11* | 8 | 3 | 2 | 23*
CCn1cc(C(=O)O)c(=O)c2cc(S(=O)(=O)N3CCCCCC3)ccc21 | 0.6 | 3 | 1 | 0 | -2 | 1 | . | . | .
CCNC(=S)Nc1ccc(Cl)c(C(F)(F)F)c1 | 0.6 | 43 | 6 | 7 | 12* | 7 | 4 | 4 | 12
CCOc1c(Br)cc(CNc2ccc(N3CCOCC3)cc2)cc1OC | 0.69 | -3 | 4 | -1 | 98* | 1 | 0 | 0 | -2
Cc1ccc(-n2c(C)cc(C=NNC(=O)Cn3c4ccccc4c(=O)c4ccccc43)c2C)cc1 | 0.67 | . | . | . | . | . | . | . | .
CCN(C(C)=O)c1cnc(C=NNC(N)=S)c2ccccc12 | . | . | -19 | . | 20* | . | 15* | 17 | 32*
CCc1ccc(C(C)NC(=S)NC2CCCCC2)cc1 (stereo not drawn) | 0.7 | -31 | 10 | . | . | . | . | . | .
CC(=O)NC(c1cccs1)c1cc(F)c2cccnc2c1O (stereo not drawn) | 0.66 | . | 2 | 1 | 7 | -3 | . | . | .
NC(=O)C1=CC(c2ccc(Br)cc2)CC(OCc2ccc(CO)cc2)O1 (stereo not drawn) | 0.7 | . | . | . | . | . | . | . | .
C[C@]12CCC(=O)C=C1CCC1C3CCC(C(=O)CO)[C@@]3(C=O)CC(O)C12 (stereo partly drawn) | 0.67 | . | . | . | . | . | . | . | .
N/C(=N\OC(=O)c1cccs1)C1(c2ccc(Cl)cc2Cl)CC1 | . | -15 | 2 | 1 | 2 | -1 | . | . | .
SMILES | E coli growth-1 | Calb FLC | Tat export inh | AddAB inh | phage Ecoli inh | E coli growth-2 | RecBCD conf | Ecoli viability | AddAB counter
O=C1NCC(c2ccccc2)C1C(=O)NN=Cc1ccc(Cl)s1 (stereo not drawn) | 0.69 | . | . | . | . | . | . | . | .
O=S(=O)(Nc1ncccn1)c1ccc(NC(=S)Nc2ccc(Cl)cc2)cc1 | . | -2 | 22 | 7 | 11* | 6 | 4 | 3 | 5
Cc1ccccc1Cn1c(CN2CCN(C(=O)c3ccco3)CC2)nc2c1c(=O)n(C)c(=O)n2C | 0.76 | -33 | 3 | -2 | 97* | 1 | -4 | -4 | -2
NC(=S)NN=Cc1nccc2c(N)cccc12 | . | . | . | . | 23* | . | 32* | 39* | 35*
CC(NC(=O)Nc1nnc(C(F)(F)F)s1)(C(F)(F)F)C(F)(F)F | 0.59 | 71 | 5 | 9 | 13* | 11* | 15* | 16 | 17
O=C(NNC(=O)c1cc2ccccc2cc1O)NC1CCCCC1 | 0.73 | ? | 2 | . | 13* | . | 9 | 9 | 5
Cn1c(=O)c2c(nc(CN3CCC(C(N)=O)CC3)n2Cc2c(F)cccc2Cl)n(C)c1=O | 0.72 | 1 | -6 | -1 | 3 | -4 | . | . | .
CCc1ccc(NC(=S)Nc2ccc(S(=O)(=O)Nc3ncccn3)cc2)cc1 | 0.68 | -2 | 19 | 3 | 12* | 1 | 1 | -1 | 6
COc1ccc(NC(=S)NC(=NS(=O)(=O)c2ccc(C)cc2)c2ccccc2)cc1 | 0.64 | . | . | . | . | . | . | . | .
Cn1c(-c2c(N)n(CCCc3ccccc3)c3nc4ccccc4nc23)nc2ccccc21 | 0.77 | 1 | 3 | . | . | . | . | . | .
CCOC1OC(C(=O)NC2CC2)=CC(C2CC2)C1CCCO (stereo not drawn) | 0.68 | . | . | . | . | . | . | . | .
O=C(NN=C/C=C/c1ccc2c(c1)OCO2)C1COc2ccccc2O1 (stereo not drawn) | 0.7 | . | . | . | . | . | . | . | .
CCOC(=O)Nc1ccc(S(=O)(=O)Nc2onc(C)c2C)cc1 | 0.66 | 1 | . | 1 | -1 | -2 | . | . | .
Cc1cccc(N2C(=O)CSC2=NNC(=O)c2ccc(Br)cc2)c1C | 0.6 | . | . | . | . | . | . | . | .
O=C(N/N=C/c1cc(Cl)ccc1O)C(=O)Nc1ccccc1OC(F)(F)C(F)F | . | . | -12 | 12 | 16* | 12* | 4 | 7 | 10
CCc1nnc(NS(=O)(=O)c2ccc(N)cc2)s1 | 0.63 | . | 8 | 8 | 12* | 8 | 8 | 5 | 19
CC1OC2CC(=O)OC2C2=C1C(=O)c1c(O)cccc1C2=O (stereo not drawn) | . | . | . | . | 14* | . | 8 | 3 | 20
CC(C)n1c(/C=C/[C@H](O)C[C@H](O)CC(=O)O)c(-c2ccc(F)cc2)c2ccccc21 | 0.69 | . | -1 | 1 | . | -1 | . | . | .
Cc1sccc1C=NNC(=O)c1ccco1 | 0.7 | . | . | . | . | . | . | . | .
CCn1c(Cl)c(C=O)sc1=NS(=O)(=O)c1ccccc1 | 0.7 | . | . | . | . | . | . | . | .
Nc1nc2ncc(C(=O)c3cc(Cl)cc(Cl)c3O)cc2s1 | 0.71 | -5 | 14 | 3 | 0 | -1 | . | . | .
CCCS(=O)(=O)c1c(S(=O)(=O)CCC)c2c(C)cccn2c1C(N)=O | 0.7 | 22 | 2 | 3 | 2 | 2 | . | . | .
Nc1ccc(S(=O)(=O)Nc2ncccn2)cc1 | 0.61 | 3 | -2 | 2 | 11* | 1 | 6 | 3 | 13

Source: PubChem (several laboratories)
